Assay outcomes from PubChem.
Most compounds without a hit are left out; they make up all but 4.1% or so of the library.
LMP1 NFkB inh: reduces LMP1-driven NF-kappaB luciferase signal; LMP1-induced NF-kappaB luciferase reporter cells, luminescence; inhibition, % at 12.5 µM; hit rate 0.69% among 350,000; AID 504558; in the data active means inhibition above about 41%; inconclusive means no clear call, values can overlap the other calls
Peg3 prom inh-1: reduces Peg3 promoter-driven luciferase expression in HeLa; HeLa PEG-Prom luciferase reporter, luminescence, overnight; inhibition, % at 20 µM; hit rate 1.7% among 360,000;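 active means inhibition of at least 50% at 20 µM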
Shn3 3UTR inh: Schnurri-3 reporter inhibition in Clone20 osteoblasts; Clone20 osteoblast Shn3 3'UTR firefly luciferase, 24 h; inhibition, % at 12.5 µM; hit rate 0.52% among 360,000; AID 588674;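 active means mean inhibition of at least 75% with every replicate also reaching 75%; inconclusive means mean inhibition at least 75% but some replicate below; inactive means mean inhibition below 75%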
TROY signal inh: blocks TROY-dependent signaling in reporter cells | hit rate 0.98% among 360,000 | Q293 LMP1-TROYcd NF-kB luciferase reporter, 4 h | inhibition, % at 10 µM;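 active means compounds whose plate-normalised and pattern-corrected inhibition of the luciferase reporter signal at the single screening dose is 50% or more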
TWEAK Fn14 block: blocks TWEAK-Fn14 interaction in a reporter cell assay | TWEAK-stimulated Fn14 reporter cells, luciferase luminescence, 8 h | inhibition, % at 10 µM | hit rate 2% among 360,000 | AID 1159606; in the data active means inhibition above about 50%
TRPM1 prom inh: MITF TRPM1 promoter inhibition in SK-MEL-5 cells. hit rate 0.83% among 330,000. inhibition, % at 12.5 µM. SK-MEL-5 TRPM1 promoter luciferase, 24 h. AID 488899;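 active means mean inhibition across replicates of 60% or more, whatever share of single replicates reaches that level; inconclusive means some that reach 60%, reason not given; inactive means mean inhibition across replicates below 60%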
Peg3 prom inh-2: confirmation of Peg3 promoter inhibitors. shares compounds with Peg3 prom inh-1. HeLa PEG-Prom luciferase reporter, luminescence, overnight. inhibition, % at 20 µM. hit rate 84% among 1,300;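 active means at 20 µM dose, 40% or more inhibition averaged across four replicates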
A number is an active result; n = inactive; u = inconclusive; x = no result given.

SMILES	LMP1 NFkB inh	Peg3 prom inh-1	Shn3 3UTR inh	TROY signal inh	TWEAK Fn14 block	TRPM1 prom inh	Peg3 prom inh-2
COc1cccc(-c2nnc3n2N=C(C(C)(C)C)CS3)c1	64.6	98.4	n	64.3	92.1	u	75.4
CCN(CC)C(=O)c1sc2c(c1C)c(=O)n(-c1ccc(C)c(C)c1)c(=O)n2CC(=O)NCC1CCCO1 (centres undefined)	n	n	n	n	n	n	x
CCOC(=O)CN(C(=O)CSc1nnc2c(n1)[nH]c1ccc(F)cc12)c1ccccc1	n	56.3	n	n	n	n	49.0
COC(=O)c1c(N)sc(C(=O)NCCc2ccccc2)c1C	67.1	78.1	n	75.9	99.4	63.1	64.8
FC(F)(F)c1cccc(N2CCN(C3CC4CCC3C4)CC2)c1 (centres undefined)	n	n	n	n	n	n	x
C=CC[C@@H](CC(=O)N[C@H](CO)Cc1ccccc1)C(=O)NCCOC(=O)[C@@H](CC=C)CC(=O)OC(C)(C)C	n	n	n	n	n	n	x
O=C(NCCc1ccccc1)c1ccc2c(c1)OCCO2	84.4	104.7	n	82.7	98.6	88.2	90.2
Cc1cc(C(=O)COC(=O)c2ccccc2O)c(C)n1CC1CCCO1 (centres undefined)	86.7	84.8	n	90.2	106.4	84.0	92.0
COc1ccc(Nc2nc(OC)nc(OC)n2)cc1	n	n	n	n	n	n	x
O=C(CN1CCOCC1)OCCCC1CCCCC1	n	n	n	n	n	n	x
COC1=CC(=O)c2c(ccc3ncnc(N)c23)C1=O	82.9	92.9	97.4	53.8	99.7	113.2	99.0
CCn1c(C)cc(C(=O)COC(=O)c2ccccc2[N+](=O)[O-])c1C	87.3	93.6	94.3	89.9	105.3	96.6	91.2
CN1CCN(c2ccc(-c3ccc4ccccc4n3)cc2)CC1	83.3	105.0	u	92.1	102.7	75.9	95.2
CC(NS(=O)(=O)OCC(Cl)(Cl)Cl)c1ccc(C(C)(C)C)cc1 (centres undefined)	n	56.0	n	n	n	n	48.6
OCCOCCn1c(C2CCCN2c2nc(-c3ccc(F)cc3)cs2)nc2cc(Cl)c(Cl)cc21 (centres undefined)	n	n	n	n	n	n	x
Cc1ccc(Oc2ccc(NS(=O)(=O)c3cccc(C(=O)O)c3)cc2)cc1	n	n	n	n	n	n	x
O=[N+]([O-])c1ccc(NCCc2ccccc2)c(Br)c1	n	n	n	n	n	n	x
COC(=O)[C@H](CCSC)NC(=O)Cn1cnc2c(OCc3ccccc3)ncnc21	n	n	n	n	n	n	x
O=C(Nc1nc2cc3c(cc2s1)OCCO3)C1=COCCO1	81.5	97.1	88.4	86.7	103.9	91.4	82.5
CSc1ccc(CN(C)C(=O)C(Cc2ccccc2)NC(=O)c2ccccc2)cc1 (centres undefined)	n	66	n	n	n	n	62
O=C(COc1ccc(Cl)cc1Cl)Nc1ccccn1	64	92	n	89	108	80	87
Cc1c(C)c2cc(Cl)c(OCC(=O)Nc3ccccn3)cc2oc1=O	n	n	n	n	n	x	x
CN(C(=O)COC(=O)/C=C/c1cccc([N+](=O)[O-])c1)C1CCS(=O)(=O)C1 (centres undefined)	n	51	n	n	n	n	62
COCCn1c(C)cc(C(=O)COC(=O)c2ccccc2Br)c1C	54.3	78.2	n	92.3	104.9	81.0	68.6
CCc1nc2ccc(C(=O)NCc3cccs3)cn2c1N(CC)CCOC	x	n	n	n	n	x	x
O=c1[nH]c(=O)n(C2OC(CO)C(O)C2O)cc1F (centres undefined)	n	74.8	n	n	n	n	74.9
NC1=NC[C@H](Cc2ccccc2)N1CCc1cc(C(F)(F)F)cc(C(F)(F)F)c1	n	84.8	n	n	n	n	53.1
COc1ccc(CN(C)C(=O)C(Cc2ccccc2)NC(=O)c2ccccc2)cc1F (centres undefined)	n	54	n	n	n	n	84
CC1=CC(=O)C=C(C)C1=NOC(=O)/C=C\c1ccccc1	n	n	n	n	n	n	x
C[C@@]12C(=O)Nc3cc(Cl)ccc3C(=O)N1[C@H]1c3cc(Cl)ccc3OC[C@@H]1[C@@H]2c1ccccc1	n	56	n	n	n	n	57
